Source: PubChem BioAssay (NCATS)
Where “and” joins values, the source holds several entries; their conditions need not be identical. Equal entries are not always repeated. Inconclusive results are not listed. Values without a mark were called inactive. Calls of active or inactive are those of the source. Calls follow the shape of the dose curve; as a rule, active = well fitted cell-killing curve with a large enough effect; inconclusive = small, poorly fitted or top-dose-only effect, or effect the other way; inactive = flat fitted curve, though single readings scatter.

What follows are compounds tested on CAOV3 (assay: Primary qHTS to identify gynecologic anti-cancer compounds using libraries of approved drugs and bioactive compounds (AID 1345084; also: nearly all actives have a fitted effect of over 55% in size)). Details: Gynecologic cancer cell panel viability, ATPlite luminescence, 48 h; series mostly up to 57.5 µM; activity change, negative = cytotoxicity: at the top concentration.
Source text: National Center for Advancing Translational Sciences [NCATS] Assay Overview: Chemotherapeutic drug responses vary from cancer to cancer and from patient to patient. These variations could be caused by a number of factors including patient genomic background, tumor mutations, tumor heterogeneity, and aspects of drug treatment. Chemotherapeutic drug resistance is also a common issue and can lead to ineffective treatment and patient death. Here we have profiled the cell killing effects of thousands of compounds to characterize the responses in three gynecological cancers, identify cancer-selective compounds, and understand the diversity of responses to these compounds from pan-cancer suppressors to single cell line selective compounds. In this assay, we screened a 7,914 compound drug library that included approved drug and bioactive compounds in six ovarian, three cervical, and […] placental cancer cell lines using the ATPlite assay for cell viability. […] The cervical cancer cell lines included HeLa, Ca Ski, and C-33 A. The placental cancer cell lines included JEG-3. HEK 293T cells were used as the control cell line to determine the selectivity index. ATPlite is a luminescence based assay reliant on the conversion of a luciferase substrate to light in the presence of ATP. As a cytotoxic compound will suppress growth and decrease the number of cells, the concentration of ATP will decrease, and less light signal will be detected in the well.
Assay Protocol Summary: 1,000 cells in 4 uL of media were dispensed into white, solid bottom 1536-well plates using a Multidrop Combi (Thermo Scientific). The Assay plates were incubated for 16 hours at 37 C with 5% CO2 in assay plates, followed by the addition of 23 nL of DMSO or drug dissolved in DMSO. Each compound was assayed in five concentrations (0.092, 0.46, 2.3, 11.5, and 57.5 uM), using the automated Wako 1536 Pin Tool workstation and incubated at 37 C with 5% CO2 48 hours. 4 uL of ATPlite, the ATP monitoring reagent, was then added to the each well of the assay plates using the Multidrop Combi reagent dispenser followed by incubation for 15 minutes at room temperature. The resulting luminescence was measured using the ViewLux plate reader.
% is scaled to controls: 0 for no effect and ±100 for the full control effect; potency is read from the fitted curve at half-maximal effect.

Row | SMILES | Potency | activity change, negative = cytotoxicity
1 | COc1cc2c(NC3CCN(C(C)C)CC3)nc(C3CCCCC3)nc2cc1OCCCN1CCCC1 | 6.31 µM (active) | 
2 | CCCCOc1c(C(=O)c2c(F)cc(C)cc2F)cnc2n[nH]cc12 |  | 3.37%
3 | CC1(O)CC(c2nc(-c3ccc4ccc(-c5ccccc5)nc4c3)c3c(N)nccn23)C1 (stereo not given) |  | -1.13%
4 | Cc1c(Cn2c(C)nc3c(C(=O)O)cc(N4CCOCC4)cc32)cccc1C(F)(F)F |  | -16%
5 | COc1cccc2nc(-c3cccs3)nc(NN3C(=O)C=C(C)C3=O)c12 | 15.8 µM (active) | 
6 | CN(C)c1nc(Cc2ccc(NC(=O)c3ccc4ccccc4c3)cc2)nc(Cl)c1CC(=O)O |  | 2.81%
7 | CNC(=O)CN1CCC(Oc2cc3c(Nc4cccc(Cl)c4F)ncnc3cc2OC)CC1 |  | -27.6%
8 | O=C(Nc1cc(C(F)(F)F)cc(C(F)(F)F)c1)c1cc(Cl)ccc1O | 8.91 µM (active) | 
9 | CC(C)(O)CCc1ccc(OCc2cc(-c3cccc(OC(F)F)c3)c3ncccc3c2)cc1 |  | -3%
10 | CCc1cc2c(cc1N1CCC(N3CCOCC3)CC1)C(C)(C)c1[nH]c3cc(C#N)ccc3c1C2=O |  | 7.73% [at 25.3 µM]
11 | OCc1ccc(-c2ccc(-c3ccc(CO)s3)o2)s1 | 0.199 µM (active) | 
12 | CCn1nnc2c(N3CCOCC3)nc(-c3ccc(NC(=O)Nc4ccc(C(=O)N5CCN(C)CC5)cc4)cc3)nc21 | 0.316 µM (active) | 
13 | CNC(=O)c1cc(Oc2ccc(NC(=O)Nc3cc(C(C)(C)C)nn3-c3ccc4ncccc4c3)c(F)c2)ccn1 |  | -14.7%
14 | NC1(Cc2ccc(Cl)cc2)CCN(c2ncnc3[nH]ccc23)CC1 |  | -1.47%
15 | COc1ccc(-c2cc3c(C)nc(N)nc3n(C3CCC(OCCO)CC3)c2=O)cn1 (stereo not given) | 1 µM (active) | 
16 | CC(C)Nc1cc(C(F)(F)F)cc2nc(NC(=O)c3cccnc3)nn12 |  | -7.52%
17 | Fc1cc(-c2cccc3ncc(-c4cnn(C5CCNCC5)c4)nc23)cc(F)c1CN1CCOCC1 | 31.6 µM (active) | 
18 | CC(C)c1noc(N2CCC(COc3ccc(-c4ccc(S(C)(=O)=O)cc4)nc3)CC2)n1 |  | -4.74%
19 | COc1cc(Nc2ncc(F)c(Nc3ccc4c(n3)N(COP(=O)(O)O)C(=O)C(C)(C)O4)n2)cc(OC)c1OC | 11.2 µM (active) | 
20 | CC1COC2(CCN(c3nc(=O)c4cc(C(F)(F)F)cc([N+](=O)[O-])c4s3)CC2)O1 (stereo not given) |  | 25.1%

Row | SMILES | Potency | activity change, negative = cytotoxicity
21 | C=CC(=O)Nc1cc2c(Nc3ccc(F)c(Cl)c3)ncnc2cc1OCCCN1CCOCC1 | 10 µM (active) | 
22 | O=C(c1cncc(Br)c1)N1CCC(N2CCCC2)CC1 |  | 8.59%
23 | Clc1cccc(-n2nnnc2NCc2ccccc2Oc2ccccn2)c1Cl |  | -15.5%
24 | CS(=O)(=O)N1CCN(Cc2cc3nc(-c4cccc5[nH]ncc45)nc(N4CCOCC4)c3s2)CC1 |  | -42.5%
25 | C[C@@H](Oc1cc(-c2cnn(C3CCNCC3)c2)cnc1N)c1c(Cl)ccc(F)c1Cl | 11.2 µM (active) and 12.6 µM (active) | 
26 | OCCCNc1cc(-c2ccnc(Nc3cccc(Cl)c3)n2)ccn1 |  | -25.7%
27 | Nc1ccccc1NC(=O)c1ccc(CNC(=O)OCc2cccnc2)cc1 |  | -2.13%
28 | NC(=O)Nc1cc(-c2cccc(F)c2)sc1C(=O)N[C@H]1CCCNC1 | 1.58 µM (active) | 
29 | CC(=O)SC[C@@H](C)C(=O)N1CCC[C@H]1C(=O)N[C@@H](Cc1ccccc1)C(=O)O |  | -13.3%
30 | Cc1ccc(C(=O)Nc2cccc(C(F)(F)F)c2)cc1-c1ccc2nc(NCCN3CCOCC3)ncc2c1 | 22.4 µM (active) | 
31 | COc1cc2c(Oc3ccc(-c4cnc(Nc5ccc(F)cc5)n(C)c4=O)cc3F)ccnc2cc1OCCCN1CCOCC1 |  | -29.4%
32 | COc1ccc2c(OCc3nnc4ccc(-c5ccccc5)nn34)ccnc2c1 |  | 12.8%
33 | CN(C1CCc2c(c3ccccc3n2CC(=O)O)C1)S(=O)(=O)c1ccc(F)cc1 (stereo not given) | inactive | 
34 | CN(C)CC(C)(C)CNc1nn2c(-c3ccccc3)nnc2cc1C1CCC1 |  | 5.26%
35 | CCn1cc(-c2ccnc3[nH]c(-c4cccc(CN(C)C)c4)cc23)c(-c2ccc(NC(=O)N(C)C)cc2)n1 |  | -34.9% [at 25.3 µM]
36 | Cc1cc(Nc2ncnc3ccc(-c4ccc(CNCCS(C)(=O)=O)o4)cc23)ccc1Oc1ccn2ncnc2c1 |  | -11.9%
37 | COc1cccc(-c2ccc(NC(=O)C3=C(C(=O)O)CCC3)c(F)c2)c1 |  | 13.6%
38 | CC[C@@]1(O)C(=O)OCc2c1cc1n(c2=O)Cc2cc3cc(O)ccc3nc2-1 | 0.355 µM (active) | 
39 | Nc1nc(NCCNc2ncc(-n3ccnc3)c(-c3ccc(Cl)cc3Cl)n2)ccc1[N+](=O)[O-] |  | -3.13%
40 | C=CCn1c(=O)c2cnc(Nc3ccc(N4CCN(C)CC4)cc3)nc2n1-c1cccc(C(C)(C)O)n1 | 3.55 µM (active) | 
